# Measurements as given in ChEMBL document CHEMBL3433997, “St. Jude Leishmania screening dataset” (2016).
# Legend:
# Type in all cases: functional
# [1] = biological target: Solute carrier family 2, facilitated glucose transporter member 1 (Homo sapiens) (UniProt P11166); test: ST_JUDE_LEISH: Cytotoxicity at 2uM final concentration against transgenic Leishmania Mexicana promastigotes LmGLUT1 that are glucose transport deficient and complemented with the human glucose transporter GLUT1. Activity is measured by DNA content using SYBR green in vitro
# [2] = biological target: Hexose transporter 1 (Plasmodium falciparum) (UniProt O97467); test: ST_JUDE_LEISH: Cytotoxicity at 2uM final concentration against transgenic Leishmania Mexicana promastigotes LmPfHT that are glucose transport deficient and complemented with the Plasmodium falciparum hexose transporter. Activity is measured by DNA content using SYBR green in vitro
# [3] = biological target: Glucose transporter (Leishmania mexicana) (UniProt O61059); test: ST_JUDE_LEISH: Cytotoxicity at 2uM final concentration against transgenic Leishmania Mexicana promastigotes LmGT2 that are glucose transport deficient and complemented with the L. Mexicana glucose transporter 2. Activity is measured by DNA content using SYBR green in vitro
# Sequence of Solute carrier family 2, facilitated glucose transporter member 1 (Homo sapiens) (P11166 whole entry): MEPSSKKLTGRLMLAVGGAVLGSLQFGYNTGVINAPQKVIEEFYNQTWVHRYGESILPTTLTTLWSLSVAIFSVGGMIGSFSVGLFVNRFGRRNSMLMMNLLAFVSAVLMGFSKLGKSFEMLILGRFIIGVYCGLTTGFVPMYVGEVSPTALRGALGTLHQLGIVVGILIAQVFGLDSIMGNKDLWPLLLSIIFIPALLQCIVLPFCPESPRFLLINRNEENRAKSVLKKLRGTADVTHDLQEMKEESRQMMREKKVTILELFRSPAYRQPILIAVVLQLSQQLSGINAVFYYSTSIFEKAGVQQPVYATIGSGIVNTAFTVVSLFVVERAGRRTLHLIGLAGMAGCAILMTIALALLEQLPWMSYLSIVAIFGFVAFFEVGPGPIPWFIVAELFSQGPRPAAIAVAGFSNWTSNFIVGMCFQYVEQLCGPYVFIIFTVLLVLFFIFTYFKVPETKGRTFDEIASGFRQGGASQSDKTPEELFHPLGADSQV
Compound,inhibition [1] [%],inhibition [2] [%],inhibition [3] [%]
O=C(Nc1cc(F)cc(F)c1)N1CCOC(CCN2CCC3(CCc4ccccc43)CC2)(c2ccc(Cl)c(Cl)c2)C1 (stereo unspecified),3.28,3.01,1.78
Cc1[nH]c2ccccc2c1CC1CCN(CC2CCN(C(=O)/C=C/c3ccc(Cl)c(Cl)c3)CC2)CC1,0.92,1.33,1.79
CN(CCC1CCN(C(=O)/C=C/c2ccc(Cl)c(Cl)c2)CC1)C1CCC(c2c[nH]c3ccccc23)CC1 (stereo unspecified),7,8.06,3.97
O=C(CSc1ccccn1)Nc1c(F)cccc1F,3.81,3.5,2.68
CNCCNCc1ccc(-c2ccc(-c3nc4ccccc4[nH]3)s2)cc1,3.78,4.5,3.75
Nc1nccc2ccc(-c3ccncc3)cc12,5.87,7.14,6.25
O=C(Nc1ccc(C(=O)OCC2CCCN3CCCCC23)cc1)c1ccc([N+](=O)[O-])cc1 (stereo unspecified),-1.57,0.57,0.99
COc1cccc(-c2nc(Nc3ccncc3)c3ncn(C)c3n2)c1,3.21,3.6,2.65
Cc1cccc(C=NN=c2cc(C)[nH]c3ccc(F)cc23)n1,6.63,6.71,4.02
O=C(/C=C/c1ccc([N+](=O)[O-])cc1)N1CCC(CCN2CCC(c3c[nH]c4ccccc34)CC2)CC1,2.33,3.09,2.47
O=C(/C=C/c1ccc(C(F)(F)F)cc1)NCCCCCN1CCCN(C(=O)Nc2ccc(F)c(Cl)c2)CC1,1.19,1.85,0.39
CC(C)COc1ccc(Cl)cc1Cc1ccc(-c2nc3c(F)cccc3[nH]2)o1,0.36,0.7,2.89
O=C(NCC1CCC(C(=O)NC2CCCc3ccccc32)CC1)c1ccc(O)c(-c2cccc([N+](=O)[O-])c2)c1 (stereo unspecified),3.94,2.12,2.39
CCc1nn2c(Nc3ccncc3)cc(C)nc2c1-c1ccccc1,3.36,3.33,1.85
CC(C)[C@@H](NC(=O)NC1CCC(CCN2C3CCC2CC(OC(=O)C(CO)c2ccccc2)C3)CC1)C(O)(c1ccccc1)c1ccccc1 (stereo partly specified),8.23,8.36,4.86
CS(=O)(=O)Nc1ccc(OCCCCCCOc2ccc(NS(C)(=O)=O)cc2)cc1,1.48,3.08,2.14
Cc1cc(-c2cccc(CNC3CCCC3)c2)ccc1S(=O)(=O)NCCN1CCCC1,5,3.43,6.24
CC(Nc1ncc(-c2ccsc2)c(-c2nccs2)n1)c1ccc2c(c1)OCCO2 (stereo unspecified),5.89,5.47,7.42
Cc1ccc(F)c(OC2CCN(c3ccc(C(=O)NC4CC4)cn3)CC2)c1,0.56,1.76,-3.52
Cc1cccc2nc(-c3ccc(-c4cccc(CNCc5cccc(N)c5)c4)cc3)[nH]c12,2.44,2.16,-1.02
CCn1cnc2c(N3CCCCS3(=O)=O)cc(C(=O)N[C@@H](Cc3ccccc3)[C@H](O)CNC3CCOCC3)cc21,3.99,2.96,3.34

Compound,inhibition [1] [%],inhibition [2] [%],inhibition [3] [%]
COc1ccc(CNCc2cccc(-c3ccc(-c4nc5cccc(C)c5[nH]4)cc3)c2)cc1,14,9.73,7.5
COc1ccc2nccc([C@@H](O)CN3CCC(NC(=O)C(c4ccsc4)N4CCN(c5ccccc5)CC4)CC3)c2c1 (stereo partly specified),4.17,3.07,1.54
O=C(Nc1ccc2ccccc2c1)N(CCCn1ccnc1)Cc1csc(-c2ccc(CNCc3ccccc3)cc2)n1,-0.95,0.41,1.63
CCCCCCCN1CCC(NC(=O)Nc2ccnc3ccc(OC)cc23)C(CO)C1 (stereo unspecified),-0.96,-1.62,-3.37
COc1cc2ccccc2cc1CNCCCCCCNCc1cc2ccccc2cc1OC,5.18,6.05,5.15
Cc1ccc(C2CCN(CCCCNC(=O)c3ccc(-c4ccc(C#N)cc4)cc3)CC2)c(O)c1,7.24,7.29,7.94
O=C(C=Cc1cn(-c2ccccc2)nc1-c1cccs1)N1CCN(c2ccncc2)CC1,1.81,0.46,-3.76
Cc1cc(Nc2c(C(N)=O)cnc3cc(-c4ccoc4)ccc23)ccc1N1CCN(C)CC1,-1.39,-0.31,-0.69
O=C(Nc1ccc(OC2CCN(Cc3ccc(F)cc3)C2)c(Cl)c1)c1ccsc1 (stereo unspecified),4.02,3.33,1.2
CCOc1cc(C)ccc1C1CCN(CCCCNC(=O)c2ccc(NC(=O)c3cc(Cl)cc(Cl)c3)cc2)CC1,2.78,0.36,1.02
O=c1cc(NCCCNCc2cc3c(Cl)cccc3s2)[nH]c2ccccc12,-1.61,-0.8,-2.02
Oc1cc2ccccc2cc1CNC1CCCCC1,1.31,1.41,1.5
O=C(NCCCCN1CCC(c2ccc3ccccc3c2O)CC1)c1ccc(NC(=O)c2ccc(Cl)cc2)cc1,-0.08,1.46,0.92
COc1cccc(-c2cc3c(NCc4ccncc4)nccc3s2)c1,3.12,3.46,0.82
O=C(Nc1cccc(-c2ccc(-c3nc4cc(C(F)(F)F)ccc4[nH]3)s2)c1)c1cccnc1,4.93,4.73,4.16
CNc1ccc(CNCc2cccc(-c3ccc(-c4nc5ccccc5[nH]4)cc3)c2)cc1,0.78,-1.69,-1.34
c1ccc(-c2ccc3c(Nc4ccc5[nH]ncc5c4)ccnc3c2)nc1,4.92,4.75,5.04
CCOc1cc(C(=O)Nc2ccc3nc(N(CC)CC)cc(C)c3c2)cc(OCC)c1OCC,-0.12,-0.88,-3.87
CC(C)Oc1ccc(N2CCN(CCCCNC(=O)c3ccc(NC(=O)c4ccc(Cl)cc4)cc3)CC2)c(OC(C)C)c1,1.62,2.05,1.44
CC(C)NCc1cccc(-c2cccc(-c3nc4ccccc4[nH]3)c2)c1,-1.73,0.59,-1.69
CCCCCCCC1CC(CC(=O)Nc2ccnc3ccc(OC)cc23)CN1C(=O)OC(C)(C)C (stereo unspecified),9.12,11.2,3.12

Compound,inhibition [1] [%],inhibition [2] [%],inhibition [3] [%]
S=C(Nc1ccc(Cl)cc1)Nc1ccc(Nc2ccccc2)cc1,6.97,5.37,5
COc1ccc(CN2CCN(CC(=O)Nc3cc(Cl)ccc3-n3cncn3)CC2)cc1F,-1.01,1.82,-0.67
CCN(CCCN1CCCCC1)c1cc(C)nc(Nc2ccc(C)c(C)c2)n1,4.78,5.75,4.45
CCN(CC)CCN(Cc1ccc(-c2ccc(C(F)(F)F)cc2)cc1)C(=O)Cn1c(SCc2ccc(F)c(F)c2F)nc(=O)c2c1CCC2,2.57,4.02,3.4
O=C(NC1CC1)c1ccc(N2CCN(Cc3ccc(Cl)cc3)CC2)nc1,0.06,-0.23,-0.4
NC1=NC(c2ccccc2)(c2ccccc2)C(=O)N1Cc1ccc(-c2cccnc2)cc1,2.71,1.53,0.52
FC(F)(F)c1ccc2[nH]ccc(=NN=Cc3ccccc3)c2c1,1.45,-0.56,0.98
O=C(/C=C/c1ccc(Cl)c(Cl)c1)NCCCCCN1CCC(NC(=S)Nc2ccc(F)cc2F)CC1,16.5,14.9,14.5
N#Cc1ccc2c(c1)CCN(CCC1CCC(NC(=O)/C=C/c3ccc4[nH]ccc4c3)CC1)CC2 (stereo unspecified),1.65,0.57,0.13
COc1cc2nc(NCCc3ccccc3)nc(NCc3cc(C)no3)c2cc1OC,4.85,4.61,2.42
Cn1cncc1-c1cc2c(Nc3ccc(OCc4ccccc4)cc3)ncnc2cn1,4.63,5.99,1.66
Cc1cccc2nc(-c3cccc(-c4cccc(C(=O)NCCN5CCCC5)c4)c3)[nH]c12,1.04,1.28,-0.38
FC(F)(F)Oc1ccc(Nc2cc(-c3ccncc3)nc(-c3cccnc3)n2)cc1,2.18,3.54,0.59
FC(F)(F)c1ccc2[nH]c(-c3ccc(-c4cccc(CN5CCC(CCN6CCCCC6)CC5)c4)cc3)nc2c1,3.12,4.82,2.53
O=C(NCCc1ccccc1)N(Cc1ccc(-c2cccc(CN3CCNCC3)c2)cc1)C1CCN(Cc2ccccc2)CC1,1.57,1.61,0.74
Cc1c(C(=O)Nc2cc(Sc3ccc(F)cc3)cc([N+](=O)[O-])c2)sc2ncn(Cc3ccccc3F)c(=O)c12,9.44,9.11,8.4
O=C(/C=C/c1ccc(Cl)c(Cl)c1)NCCCCCN1CCC(NC(=O)Nc2ccc(Oc3ccccc3)cc2)C1 (stereo unspecified),2.36,1.54,0.16
CN1CCC(NCc2ccc(-c3ccc(S(=O)(=O)NC4CCC4)s3)cc2)CC1,3.46,1.25,0.74
CCOC(=O)c1ccc(NC(=O)Nc2cccc(-c3ccc(-c4nc5ccccc5[nH]4)cc3)c2)cc1,5.47,1.48,3.89
NC(=O)c1ccc(NCC(=O)Nc2cccc(-c3cccc(-c4nc5cc(F)ccc5[nH]4)c3)c2)cc1,-0.29,1.39,-1.25
